Results with a measured potency or affinity are listed apart. The source made the active and inactive calls.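 The calls were made as follows: active = fitted half-maximal dose no more than twice the top valid tested dose, for compounds that lower signal; inconclusive = fit invalid, or curve flat with activity between -70 and -30; inactive = potency past limit, curve flat within ±30, or signal increasing.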
target: NAD-dependent protein deacylase sirtuin-5, mitochondrial (Homo sapiens) (UniProt Q9NXA8); assay: SIRT5 deacylase inhibitors, dose response, biochemical, fluorescence imaging, cherry-pick, set 6 (AID 720597); conditions: Purified SirT5, succinyl-peptide-AMC/trypsin fluorescence; series mostly up to 15 µM; activity change, negative = inhibition: at the top concentration;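 also: lower AMC signal can also come from blocking the trypsin step; 0% = median of neutral control wells and -100% = median of positive control wells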
Sequence (Q9NXA8 whole entry, looked up): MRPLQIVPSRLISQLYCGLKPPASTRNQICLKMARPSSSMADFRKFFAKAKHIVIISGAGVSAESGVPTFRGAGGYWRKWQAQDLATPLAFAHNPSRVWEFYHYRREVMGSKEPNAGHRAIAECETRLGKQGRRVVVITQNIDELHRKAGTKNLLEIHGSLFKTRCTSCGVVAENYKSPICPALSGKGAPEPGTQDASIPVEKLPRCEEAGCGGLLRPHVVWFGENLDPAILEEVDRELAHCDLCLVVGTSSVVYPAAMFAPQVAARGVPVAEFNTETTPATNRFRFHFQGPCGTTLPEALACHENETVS

Activity change, negative = inhibition, inactive:
C[C@H]1CN([C@@H](C)CO)C(=O)c2cc(-c3ccc(C#N)cc3)cnc2O[C@@H]1CN(C)C(=O)Nc1ccc(C(F)(F)F)cc1 -27.3%, C[C@H](CO)N1C[C@H](C)[C@H](CN(C)Cc2ccc(C(F)(F)F)cc2)Oc2c(NC(=O)c3nc4ccccc4s3)cccc2C1=O -9.92%, CC(C)CC#Cc1ccc2c(c1)O[C@@H](CN(C)C(=O)C1CCCCC1)[C@H](C)CN([C@H](C)CO)S2(=O)=O -7.58%, COc1ccc(S(=O)(=O)Nc2ccc3c(c2)C(=O)N([C@@H](C)CO)C[C@@H](C)[C@@H](CN(C)Cc2ccc(Oc4ccccc4)cc2)O3)cc1 -0.798%, COc1ccc(NC(=O)N(C)C[C@H]2Oc3ccc(NS(=O)(=O)c4ccc(OC)cc4)cc3CC(=O)N([C@H](C)CO)C[C@H]2C)cc1 19.2% [at 16 µM], CCC(=O)N(C)C[C@@H]1Oc2ncc(-c3ccc(F)cc3)cc2C(=O)N([C@@H](C)CO)C[C@@H]1C -14.1%, C[C@@H]1CCCCO[C@@H](CN(C)Cc2ccc(Cl)c(Cl)c2)[C@@H](C)CN([C@H](C)CO)C(=O)c2cc(NC(=O)CCCCCC(=O)Nc3ccccc3N)ccc2O1 13%, CS(=O)(=O)N1[C@@H](CO)[C@@H](c2ccccc2)C12CN(C(=O)c1ccccc1F)C2 -6.8%, COc1ccc(CN(C)C[C@H]2OCCCC[C@H](C)Oc3ccc(N(C)C)cc3C(=O)N([C@H](C)CO)C[C@H]2C)cc1 13.1%, COc1ccc(NC(=O)Nc2ccc3c(c2)C(=O)N([C@@H](C)CO)C[C@H](C)[C@@H](CN(C)Cc2ccccc2)OCCCC[C@H](C)O3)cc1 -16.4%, CCC(=O)N1CCCCN2[C@H](CO)[C@H](c3ccc(-c4cccc(C#N)c4)cc3)[C@@H]2C1 -2.5%, C[C@@H]1CN([C@H](C)CO)C(=O)c2cc(-c3cccc(F)c3)cnc2O[C@@H]1CN(C)C -0.953%, COc1ccc(S(=O)(=O)N(C)C[C@H]2OCCCC[C@@H](C)Oc3ccc(NS(=O)(=O)c4ccc(F)cc4)cc3C(=O)N([C@@H](C)CO)C[C@@H]2C)cc1 -7.85%, C[C@H](CO)N1C[C@H](C)[C@H](CN(C)Cc2ccc(-c3ccccc3)cc2)Oc2cc(C#CC(C)(C)O)ccc2S1(=O)=O -17.6%, C/C=C/c1ccc([C@@H]2[C@H](CO)N(CC3CC3)C23CN(S(=O)(=O)CC)C3)cc1 1.88%, Cc1ccc(S(=O)(=O)N(C)C[C@H]2OCCCC[C@H](C)Oc3ccc(NS(=O)(=O)c4ccc(F)cc4)cc3C(=O)N([C@H](C)CO)C[C@H]2C)cc1 -18.5%, CC(C)C#Cc1ccc2c(c1)O[C@@H](CN(C)Cc1ccccn1)[C@H](C)CN([C@H](C)CO)S2(=O)=O 11.1%, COc1ccc(S(=O)(=O)Nc2ccc3c(c2)C(=O)N([C@H](C)CO)C[C@@H](C)[C@@H](CN(C)S(=O)(=O)c2ccccc2)OCCCC[C@@H](C)O3)cc1 -8.5%, Cc1cc(C)cc(NC(=O)C2CC(=O)n3ncnc3N2)c1 (stereo not given) -3.96% [at 18 µM], CO[C@@H]1CN(C)C(=O)c2ccc(NS(C)(=O)=O)cc2OC[C@@H](C)N(Cc2nccs2)C[C@H]1C -9.11%, COCC(=O)N(C)C[C@H]1[C@H](c2ccccc2)[C@@H](CO)N1C(=O)Cc1ccncc1 42.7%, CN(C)C(=O)c1cccc(-c2ccc([C@@H]3[C@H](CO)N4C(=O)CN(C(=O)C5CC5)C[C@@H]34)cc2)c1 7.57%, C[C@H](CO)N1C[C@H](C)[C@H](CN(C)C(=O)Nc2ccc(F)cc2)Oc2ccc(NC(=O)Nc3ccc(F)cc3)cc2C1=O -17%, COc1cccc(CN2[C@H](CO)[C@@H](c3ccccc3)C23CN(C(=O)C2CCC2)C3)c1 3.09% [at 16 µM], COc1ccc(S(=O)(=O)N2CCCCN3[C@H](CO)[C@@H](c4ccc(C#CC5CC5)cc4)[C@@H]3C2)cc1 -31%, COc1ccc(C#Cc2ccc([C@H]3[C@@H](CO)N4C(=O)CN(C(C)=O)C[C@H]34)cc2)cc1 -18.8%, C[C@H]1CCCCO[C@@H](CN(C)C(=O)Nc2ccc(C(F)(F)F)cc2)[C@@H](C)CN([C@@H](C)CO)C(=O)c2cc(NS(=O)(=O)c3ccc(Cl)cc3)ccc2O1 18%, C[C@H]1CN([C@@H](C)CO)S(=O)(=O)c2ccc(C#CC(C)(C)O)cc2O[C@@H]1CN(C)Cc1ccc(-c2ccccc2)cc1 -4.96%, COc1ccc(NC(=O)N(C)C[C@@H]2OCc3ccccc3-c3c(n(C)c4ccccc34)C(=O)N([C@@H](C)CO)C[C@@H]2C)cc1 2.24%, O=C(CCN1CCCCC1)N[C@H]1CC[C@H](CC(=O)N2CCC(Cc3ccccc3)CC2)O[C@@H]1CO -12.6%

From PubChem BioAssay AID720597 (Broad Institute, 2013)
